Over roughly 33,000 sequences, “E-score (-0.5 to 0.5)” has its median near -8e-05; the highest 2% begin near 0.23. The sample as a whole holds a higher share of the highest values than the screen did.
These sequences were tested against T1, Nrg2 (UniProt P38082) (assay: PBM E-score (8-mer binding enrichment) (E-score (-0.5 to 0.5)); higher = stronger / more preferred TF binding). Settings: protein concentration: 100 nM; construct: GST-full length.
T1 sequence: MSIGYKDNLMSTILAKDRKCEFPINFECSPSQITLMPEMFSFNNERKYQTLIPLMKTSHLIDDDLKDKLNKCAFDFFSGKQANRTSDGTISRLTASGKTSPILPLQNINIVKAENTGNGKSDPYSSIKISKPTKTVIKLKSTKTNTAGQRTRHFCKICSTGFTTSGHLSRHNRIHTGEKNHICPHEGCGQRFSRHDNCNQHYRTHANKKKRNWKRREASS
Procedure, shortened: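 Universal all-10-mer Agilent arrays, fresh or stripped once, were converted to double-stranded form by primer extension. GST-tagged yeast transcription factors from PURExpress in vitro transcription/translation, full-length or DNA-binding domain only, were applied at about 100-200 nM and detected with fluorescent anti-GST. After masliner normalisation, the Universal PBM Analysis Suite scored each ungapped eight-base word together with its reverse complement by E-score.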

Row | Sequence | PBM E-score
1 | ATCAGATG | -0.0502
2 | GAGCGACC | -0.168
3 | ATATTGCA | 0.113
4 | CGCGACAA | 0.308
5 | ACCCGTGG | -0.111
6 | AAATATAA | 0.161
7 | ACCCTGAG | 0.368
8 | GTGTAGTA | -0.0167
9 | CATACTAA | 0.114
10 | CAAATCTA | 0.101
11 | ACCAAGTC | 0.111
12 | GTACTACA | 0.191
13 | AAGGGGAT | 0.205
14 | CTTGCAAC | 0.124
15 | AGGGTTTG | 0.172
16 | AACCTGGC | -0.18
17 | GTAACCCA | 0.229
18 | ATCGCGCA | -0.004
19 | CCTCGCGA | 0.179
20 | GTACTAAA | 0.121
21 | CCCGATCG | -0.026
22 | AGGGACTA | 0.242
23 | ATATTATA | 0.0282
24 | ACTCATGA | 0.143
25 | ACACTAGC | -0.00995
26 | CTTGTTTC | 0.0127

Row | Sequence | PBM E-score
27 | ATGCCTGA | -0.126
28 | ACAGAATA | 0.148
29 | GATAATTA | 0.0635
30 | CGTCAGGA | -0.112
31 | ATTAAAAG | 0.103
32 | AATTAATA | 0.303
33 | TGCCCGCA | 0.148
34 | AGGGACAT | 0.301
35 | ATAAATAC | 0.283
36 | TGCGACAA | 0.0655
37 | ACTCTAAA | 0.101
38 | ACCTCCCG | -0.177
39 | CTTGCGCC | -0.0573
40 | ATCGTGAA | -0.0316
41 | ACCGCGCT | 0.0712
42 | AAATGATA | 0.225
43 | ACGCCTGG | -0.123
44 | AAGAATGG | 0.0626
45 | ATTAACAC | 0.246
46 | CATGCAAA | 0.246
47 | CAGATTAC | -0.0348
48 | CTGCACGA | 0.0401
49 | ACTAGGAC | -0.00051
50 | AGTGCAAG | 0.156
51 | GAAAGAAC | 0.0456
52 | CTTTGGGA | -0.076

Row | Sequence | PBM E-score
53 | ATTGTTTG | 0.18
54 | CGGCCCCA | -0.253
55 | TAATTCCA | 0.0521
56 | CCATTCAC | 0.0939
57 | AACCCGCC | 0.00993
58 | ACAGACAC | -0.0421
59 | CCCTGAGG | 0.236
60 | GACCCTGC | 0.331
61 | CTCGCGAG | 0.257
62 | TAAATGCA | 0.275
63 | CCAACTAC | 0.0973
64 | AGTGAAGC | 0.054
65 | AGCTTTAC | -0.26
66 | AATTAGTA | 0.23
67 | ACGCGCGG | 0.192
68 | ATAATTGA | 0.276
69 | ACTCATTC | 0.117
70 | CTGTAGTA | 0.245
71 | GAATATAA | 0.12
72 | ATGCCCAT | -0.093
73 | ACAGCGGG | -0.0296
74 | ACTACCTG | 0.0949
75 | TATTAAAA | 0.262
76 | AAGCGCTA | 0.0465
77 | ACGCGCGC | 0.279
78 | AGCGTTAT | -0.0753

Row | Sequence | PBM E-score
79 | ATAGTGAC | -0.0527
80 | CATACATA | 0.219
81 | AAGCCACA | -0.101
82 | AAACGGAT | 0.205
83 | CAGTTGGA | -0.00944
84 | TATTACCA | 0.0363
85 | GGGGCCCC | 0.267
86 | GGAAACAA | 0.105
87 | CACGTAGG | -0.156
88 | AGTTGATC | 0.137
89 | TCGCCGAA | -0.124
90 | ATACGCAA | 0.232
91 | AAATAGAC | 0.165
92 | CAATAACA | 0.0577
93 | CCCCTGCG | -0.0622
94 | CGATCCTA | 0.00763
95 | AAAGGGTG | 0.00635
96 | CGAGCCCC | -0.154
97 | GCGCACAA | 0.195
98 | ATTTTCTC | 0.106
99 | CCAAAAAA | 0.18
100 | CATCTAAC | -0.152
101 | CGCTAGCC | -0.255
102 | GAGACGGC | -0.0458
103 | AGACCCTC | 0.0175
104 | ATACCCTC | 0.0223

Row | Sequence | PBM E-score
105 | CCTTGCTC | 0.0643
106 | GATATGGA | 0.259
107 | CGACAATA | 0.235
108 | CATGGTAC | 0.00349
109 | GTAAGCCA | -0.113
110 | ACACAGGA | -0.0296
111 | GGCCCCAA | -0.0979
112 | GGAGAGGA | -0.215
113 | AGCAAGGG | 0.261
114 | GAATTCCA | 0.188
115 | AGGGTTCA | 0.281
116 | CATCATTC | 0.0606
117 | AAAGTTCG | 0.127
118 | ACGGAAAC | -0.0771
119 | AAGCCCTC | -0.132
120 | CGACATCA | 0.0768
121 | AATTGGGG | -0.0654
122 | CATTTCCC | 0.201
123 | TAGATACA | 0.0563
124 | AATTAATT | -0.112
125 | ACGGACGT | -0.169
126 | TAAGAGGA | -0.0476
127 | AGGGGGTC | -0.163
128 | AATTATAC | 0.122
129 | ATACTGTC | 0.256
130 | GCGCGCCC | 0.0648

Row | Sequence | PBM E-score
131 | AACGGATT | 0.148
132 | CAGGTCAC | -0.271
133 | ATATGATA | 0.249
134 | ATGCTCCA | 0.0544
135 | CAAGGGAA | 0.0785
136 | CAAGCGGC | 0.0964
137 | CCTAACTC | -0.0633
138 | CGAGGGCC | -0.0174
139 | GCATGATA | 0.0399
140 | AAAAGCGT | -0.0481
141 | TCAACACA | 0.235
142 | ACCCTAGC | 0.0587
143 | ACAACATA | 0.268
144 | AGTAGTTG | 0.253
145 | AAAGTTGG | 0.132
146 | AAGAATGT | 0.107
147 | ATTTCCCC | 0.153
148 | AATATGGA | 0.0669
149 | TCGATACA | 0.243
150 | AAAACGCG | 0.285
151 | ACCAGCAA | 0.245
152 | GTAGGCGA | 0.0848
153 | AACGCGGA | 0.0806
154 | AGCCTGAT | -0.168
155 | CTAGTCAC | -0.122
156 | ATCCAAAT | 0.0165

Row | Sequence | PBM E-score
157 | GCCCTGAC | -0.00086
158 | CAGTATGG | 0.0291
159 | AAACCGCC | 0.041
160 | CAGGGTCA | 0.0802
161 | CTTAAAAC | 0.0325
162 | AGTCGACC | -0.0853
163 | ACCAGTCG | -0.149
164 | CATCAGGG | 0.229
165 | ATAAATTG | 0.272
166 | TAATAAGA | 0.0444
167 | GCGTGAGC | 0.142
168 | ATGATCTC | 0.087
169 | AGGGACCG | 0.231
170 | AAACTCCC | -0.0959
171 | ATTTCGCG | 0.275
172 | AACACGAC | 0.0492
173 | CAGGGTGC | 0.19
174 | CAGATGAA | 0.026
175 | AATTCAGG | 0.336
176 | GTCCAGAC | -0.175
